Counter-ions that a name gives are not always drawn.
What follows are compounds tested on PBMC-derived induced microglia-like cells (piMGLC) (assay: synaptosome phagocytic index relative to DMSO control (fraction of DMSO); higher = more phagocytosis). Settings: concentration: 10 uM (2 uM for compounds listed in Table S2); pretreatment time: 24 h; assay time: 3 h.

| SMILES | synaptosome phagocytic index |
| --- | --- |
| C[C@@H](Nc1nc(N[C@H](C)C(F)(F)F)nc(-c2cccc(Cl)n2)n1)C(F)(F)F [Vorasidenib] | 0.481 |
| CC(C)Cc1ccc([C@@H](C)C(=O)O)cc1 [(R)-(-)-Ibuprofen] | 1.31 |
| CCCCC1C(=O)N(c2ccccc2)N(c2ccccc2)C1=O [Phenylbutazone] | 0.797 |
| CNS(=O)(=O)Cc1ccc2[nH]cc(CCN(C)C)c2c1 [Sumatriptan_(succinate)] | 0.992 |
| CCc1cc(Nc2nc(-c3ccc(-n4cnc(C)c4)c(F)c3)cs2)c(C)cc1C | 0.666 |
| CN1[C@@H]2CC[C@H]1C[C@@H](OC(c1ccccc1)c1ccccc1)C2 [Benztropine_(mesylate)] | 0.833 |
| CC12CC3CC(C)(C1)CC(N)(C3)C2 [Memantine_(hydrochloride)] | 0.724 |
| CCCCNc1ncc2c(-c3ccc(CN4CCN(C)CC4)cc3)cn([C@H]3CC[C@H](O)CC3)c2n1 | 0.246 |
| C[N+](C)(C)CCO.[Cl-] [Choline_(chloride)] | 0.799 |
| Cc1cn([C@H]2C=C[C@@H](CO)O2)c(=O)[nH]c1=O [Stavudine] | 0.555 |
| C.CN(C)C(=O)c1cc2cnc(Nc3ccc(N4CCNCC4)cn3)nc2n1C1CCCC1 [Ribociclib_succinate_hydrate] | 0.195 |
| CC[C@@]1(O)C(=O)OCc2c1cc1n(c2=O)Cc2cc3c(CN(C)C)c(O)ccc3nc2-1 [Topotecan_(Hydrochloride)] | 0.354 |
| NC(=O)N1c2ccccc2C=Cc2ccccc21 [Carbamazepine] | 0.865 |

Source: the supplement of paper PMC12339681
